Active and inactive are the calls of the source.

Assay [1] is described as follows: compound effects on differentiated 3T3-L1 adipocyte viability – cell-based, 3T3-L1 adipocytes, calcein-AM fluorescence, 48 h, basal, profiling panel (AID 1163). The settings on record: 3T3-L1 adipocytes viability, higher = more signal.
Assay [2] in a line: compound effects on hepatocellular carcinoma cell viability – HepG2, calcein-AM fluorescence, 48 h, basal, profiling panel (AID 1164). The settings on record: higher = more signal.
The nature of assay [3]: compound effects on multiple myeloma cell viability – MM1S, calcein-AM fluorescence, 48 h, basal, profiling panel (AID 1165).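 Further: viability of MM1S multiple myeloma cells under basal unstimulated conditions.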 To be noted: higher = more signal.
A short description of assay [4]: calcein-AM signal in unstimulated myeloma cells – cell-based, calcein-AM fluorescence, 48 h, PK04 Diversity Set, profiling panel (AID 1166).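 Further: cells grown under basal conditions without added stimulus.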 The settings on record: RPMI8226 myeloma viability, higher = more signal.
The nature of assay [5]: JC-1 mitochondrial signal, unstimulated HepG2 cells – cell-based, JC-1 fluorescence, 24 h, 100 nL compound, profiling panel (AID 1167). To be noted: HepG2 mitochondrial potential, higher = more signal.
The nature of assay [6]: JC-1 mitochondrial signal, unstimulated adipocytes – cell-based, JC-1 fluorescence, 3T3-L1 adipocytes, 24 h, 100 nL compound, profiling panel (AID 1168). To be noted: JC-1 mitochondrial fluorescence, higher = more signal, called active from +8 up or from −8 down.
Assay [7] in a line: JC-1 mitochondrial signal, unstimulated myeloma cells – cell-based, JC-1 fluorescence, RPMI8226, 24 h, 100 nL compound, profiling panel (AID 1169). The settings on record: JC-1 mitochondrial potential fluorescence, higher = more signal.
A short description of assay [8]: JC-1 mitochondrial signal, unstimulated MM1S myeloma – cell-based, JC-1 fluorescence, 24 h, 100 nL compound, profiling panel (AID 1170). The settings on record: MM1S mitochondrial potential, higher = more signal.
Assay [9] in a line: resazurin metabolic signal in A549 cells – cell-based, resazurin fluorescence, 24 h, PK04 Diversity Set, profiling panel (AID 1171). To be noted: A549 viability, higher = more signal, called active from +8 up or from −8 down. (Resazurin is reduced to fluorescent resorufin, in cell work by metabolically active cells.)
Assay [10] in a line: resazurin metabolic signal in HepG2 cells – cell-based, resazurin fluorescence, 24 h, PK04 Diversity Set, profiling panel (AID 1172). To be noted: HepG2 viability, higher = more signal.
Assay [11] in a line: budding yeast growth changes without added modifier – OD600, strain BY4716, 24 h, basal condition, primary screen (AID 1173). To be noted: S. cerevisiae BY4716 growth, OD600, 24 h; higher = more signal, called active from +8 up or from −8 down.
Assay [12] in a line: viability profiling in MM1S myeloma cells – cell-based, resazurin fluorescence, basal, 24 h, PK04 Diversity Set, profiling panel (AID 1174). The settings on record: higher = more signal, called active from +8 up or from −8 down.
Assay [13] deals with Dihydroorotate dehydrogenase (quinone), mitochondrial (Plasmodium falciparum (isolate 3D7)) (UniProt Q08210). The assay is described as follows: inhibition of P. falciparum DHODH – biochemical, C-terminal His tag, absorbance 600 nm, primary screen (AID 1175).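 Further: recombinant parasite enzyme with a five histidine tag at its C terminus.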 The settings on record: PfDHODH enzyme, DCIP absorbance 600 nm; higher = more signal, called active from +8 up or from −8 down.
Dihydroorotate dehydrogenase (quinone), mitochondrial (Plasmodium falciparum (isolate 3D7)), sequence (Q08210 whole entry, looked up): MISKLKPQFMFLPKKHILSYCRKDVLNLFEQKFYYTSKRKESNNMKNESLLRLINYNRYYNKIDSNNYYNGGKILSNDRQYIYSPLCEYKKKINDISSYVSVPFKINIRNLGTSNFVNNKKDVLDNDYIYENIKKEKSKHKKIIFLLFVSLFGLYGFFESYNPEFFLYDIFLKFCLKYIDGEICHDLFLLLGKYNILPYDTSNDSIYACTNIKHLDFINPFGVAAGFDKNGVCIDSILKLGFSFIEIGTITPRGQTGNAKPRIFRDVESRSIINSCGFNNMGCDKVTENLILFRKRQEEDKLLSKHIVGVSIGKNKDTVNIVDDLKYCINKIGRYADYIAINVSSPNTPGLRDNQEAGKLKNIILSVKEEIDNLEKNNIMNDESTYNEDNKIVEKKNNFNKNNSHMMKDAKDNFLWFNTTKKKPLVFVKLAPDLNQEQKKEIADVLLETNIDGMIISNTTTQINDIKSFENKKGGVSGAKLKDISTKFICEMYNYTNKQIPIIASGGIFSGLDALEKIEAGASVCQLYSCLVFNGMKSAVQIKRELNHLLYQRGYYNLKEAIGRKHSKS

A short description of assay [14]: growth modulation of vineyard yeast isolate – strain RM11-1a, OD600, basal, 24 h, primary screen (AID 1177).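 Further: cultures grown under basal conditions with no added stressor.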 To be noted: S. cerevisiae RM11-1a growth, OD600, 24 h; higher = more signal, called active from +8 up or from −8 down.
Assay [15] in a line: growth of efflux-deficient E. coli DRC39 – strain DRC39, OD650, 24 h, E. coli filamentation inducers, primary screen (AID 1178).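 Further: growth measured as culture turbidity by optical density at 650 nm.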 The settings on record: E. coli DRC39 acrAB, higher = more signal, called active from +8 up or from −8 down.
A short description of assay [16]: growth of efflux-deficient E. coli DRC39 – strain DRC39, OD650, 48 h, E. coli filamentation inducers, primary screen (AID 1179).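 Further: screen aims at cell division blockers that make cells filament.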 The settings on record: E. coli DRC39 delta-acrAB growth, higher = more signal, called active from +8 up or from −8 down.
A short description of assay [17]: viability profiling in RPMI8226 myeloma cells – cell-based, resazurin fluorescence, basal, 24 h, PK04 Diversity Set, profiling panel (AID 1180).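 Further: RPMI8826 multiple myeloma cell line at 5000 cells per well.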 The settings on record: higher = more signal.
For assay [18], the target named is E3 ubiquitin-protein ligase XIAP (Homo sapiens) (UniProt P98170). The assay is described as follows: small molecules binding XIAP protein – biophysical, small-molecule microarray, fluorescence 635 nm, primary screen (AID 1181).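 Further: score merges 667 nm emission and signal to noise over triplicate slides.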 The settings on record: higher = more signal.
E3 ubiquitin-protein ligase XIAP (Homo sapiens), sequence (P98170 whole entry, looked up, the tested form may be a part): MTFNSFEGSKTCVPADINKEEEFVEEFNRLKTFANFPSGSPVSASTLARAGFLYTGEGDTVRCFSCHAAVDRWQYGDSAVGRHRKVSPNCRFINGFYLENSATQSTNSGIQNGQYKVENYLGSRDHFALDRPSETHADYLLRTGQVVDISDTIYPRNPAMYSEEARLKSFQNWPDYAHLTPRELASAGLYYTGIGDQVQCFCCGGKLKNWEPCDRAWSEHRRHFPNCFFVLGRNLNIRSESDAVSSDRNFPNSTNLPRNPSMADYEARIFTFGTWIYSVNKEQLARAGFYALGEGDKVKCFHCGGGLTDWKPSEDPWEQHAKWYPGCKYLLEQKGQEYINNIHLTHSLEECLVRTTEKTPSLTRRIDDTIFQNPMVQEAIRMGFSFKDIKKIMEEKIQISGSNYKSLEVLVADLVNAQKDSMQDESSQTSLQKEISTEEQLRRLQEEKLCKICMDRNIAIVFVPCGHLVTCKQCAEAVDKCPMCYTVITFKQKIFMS
The test system of assay [19] is XIP peptide (Xip251-270) binding. The assay can be described thus: XIP fragment 251-270 binding compounds – biochemical, small-molecule microarray, fluorescence 635/667 nm, 0.1 µg/mL protein, primary screen (AID 1182). The settings on record: fluorescent protein binding, 635 nm, higher = more signal, called active from +8 up or from −8 down.
Assay [20] has as its system XIP peptide (Xip251-270). The assay is described as follows: compounds binding XIP fragment 251-270 – biochemical, small-molecule microarray, fluorescence 635/667 nm, 0.5 µg/mL protein, primary screen (AID 1183). To be noted: fluorescence 635 nm, higher = more signal.

`COc1ccc([Si](C)(C)[C@@H]2[C@@H](CCn3cc(CCO)nn3)O[C@]3(C(=O)N(Cc4ccc(N5C(=O)c6cccc7cccc5c67)cc4)c4ccccc43)[C@H]2C)cc1`: the z-score in [1] was 1.91; in assay [2] it was -4.48; in assay [3], -2.68; in assay [4], -4.34; in assay [5] it was 1.75; in assay [6] it was 2.83 (inactive). The z-score was -1.04 in assay [7]; -1.78 in assay [8]; -2.38 (inactive) in [9]; -1.3 in assay [10]; -0.456 (inactive) in assay [11]; -5.44 (inactive) in [12]. The z-score in [14] was 0.643 (inactive); in assay [15], 2.2 (inactive); in assay [16], 1.02 (inactive); in [17], -4.14. For the same compound, the composite z-score is 0.0498 (inactive) in assay [13], 0.0159 in [18], 0.437 (inactive) in assay [19] and 0.739 in [20].

Consider `CO[C@H]1O[C@H](CO)[C@@H](OC(=O)Nc2ccccc2)[C@H](OC(=O)Nc2ccccc2-c2ccccc2)[C@H]1OC(=O)Nc1ccccc1-c1ccccc1`, for which the z-score in [1] is 1.59; in [2] it was -4.94; in assay [3] it was -3.51; in assay [4], -4.34; in assay [5], -1.05; in assay [6] it was 3.65 (inactive). The z-score is -1.17 in assay [7]; -1.64 in [8]; -6.11 (inactive) in assay [9]; -4.93 in assay [10]; -2.12 (inactive) in assay [11]; -6.52 (inactive) in assay [12]. For the same compound, the z-score was 0.145 (inactive) in assay [14], 0.218 (inactive) in assay [15], -0.414 (inactive) in assay [16] and -5.34 in [17]. For the same compound, the composite z-score was -0.551 (inactive) in [13], 0.113 in [18], 1.32 (inactive) in assay [19] and 0.896 in [20].

Consider `O=C(NCc1ccccc1)[C@@H]1c2ccccc2C(=O)N(Cc2ccccc2Cl)[C@H]1c1ccc(CO)cc1`, for which the z-score in assay [1] is 1.23; in [2], -0.005; in assay [3], 0.138; in assay [4], -0.256; in [5], 1.99; in assay [6], -0.0174 (inactive). Further, the z-score in assay [7] is -0.939; in assay [8] it was -0.0877; in assay [9], 1.39 (inactive); in assay [10], 0.714; in [11] it was -1.18 (inactive); in assay [12], 0.687 (inactive). In addition, the z-score is -1.44 (inactive) in assay [14], 0.392 (inactive) in assay [15], 0.123 (inactive) in [16] and 1.63 in [17]. Also, the composite z-score in assay [13] is -1.17 (inactive); in assay [18] it was 0.0115; in assay [19], 0.188 (inactive); in [20], 0.819.

For `COc1ccc(C#Cc2ccc3c(c2)[C@]2(C(=O)N3)[C@H](c3ccc(O)cc3)N3[C@H](c4ccccc4)[C@H](c4ccccc4)OC(=O)[C@H]3[C@@H]2C(N)=O)cc1`, the z-score in assay [1] is 1.39; in assay [2] it was -4.79; in assay [3], -3.41; in [4], -4.61; in assay [5] it was -2.81; in assay [6] it was -0.0696 (inactive). In addition, the z-score in [7] was -1.32; in assay [8] it was -1.66; in assay [9], -1.62 (inactive); in assay [10], -0.424; in assay [11], -0.379 (inactive); in [12], -6.51 (inactive). Further, the z-score was 1.47 (inactive) in assay [14], 0.277 (inactive) in assay [15], 0.464 (inactive) in [16] and -6.8 in assay [17]. For the same compound, the composite z-score is 0.255 (inactive) in [13], 0.237 in assay [18], 0.0982 (inactive) in assay [19] and 0.542 in [20].

With `CN(C)CCCC[C@@H]1NC(=O)[C@@H]2C[C@H](C(=O)NCCCCCNC(=O)CS)[C@H](c3cccc(OCCO)c3)N2C1=O`, the z-score is 1.56 in assay [1]; -1.33 in assay [2]; -0.669 in assay [3]; -0.348 in assay [4]; 0.902 in assay [5]; 0.533 (inactive) in assay [6]. Further, the z-score was 0.526 in assay [7]; 0.249 in assay [8]; -0.42 (inactive) in [9]; -0.0484 in [10]; -1.86 (inactive) in [11]; 0.78 (inactive) in assay [12]. Also, the z-score in assay [14] was -2.53 (inactive); in [15] it was 0.431 (inactive); in [16], -0.248 (inactive); in assay [17], 0.608. Moreover, the composite z-score was -1.83 (inactive) in [13], -0.135 in assay [18], 0.62 (inactive) in assay [19] and -0.351 in [20].

The values above are taken from PubChem BioAssay.
